SMILES strings stand for the structures. Values joined by “and” are separate entries in the source; they are usually repeats but may differ in a detail not shown here. Identical values can stand only once. About 79,000 compounds went through this panel and 15% of them were active in at least one assay; those are over-represented in the sample as a whole. Unmarked numbers belong to inactive results. Active and inactive are the calls of the source. No stated cut-off is given here; in the data, active means growth inhibition above about 70%; inactive means the rest.

Experiment [1] can be described thus: NCI Yeast Anticancer Drug Screen. Data for the rad50 strain (AID 155).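 Further: 0% = growth of vehicle-only cultures of the same strain.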 Conditions: S. cerevisiae rad50 strain growth inhibition; at 50.0 µM; active compounds read high. The method in brief: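 Yeast carrying a defined DNA repair defect were exposed to test compounds, and growth was compared with vehicle-treated controls to give percent inhibition.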
The nature of experiment [2]: NCI Yeast Anticancer Drug Screen. Data for the mec2-1 strain (AID 157). The note with it: S. cerevisiae mec2-1 strain, at 50.0 µM, active compounds read high. In short, it runs like this: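 Vehicle-treated cultures served as reference for growth inhibition of compound-exposed mec2-1 yeast.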
Experiment [3] is described as follows: NCI Yeast Anticancer Drug Screen. Data for the sgs1 mgt1 strain (AID 161).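 Further: 0% = growth of cultures given vehicle only.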 Conditions: S. cerevisiae sgs1 mgt1 strain, at 50.0 µM, active compounds read high. In short, it runs like this: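 Read-out: growth inhibition vs vehicle controls. Cells: mutant yeast strain deficient in DNA damage repair.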
Experiment [4] is described as follows: NCI Yeast Anticancer Drug Screen. Data for the cln2 rad14 strain (AID 165).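 Further: 0% = growth equal to vehicle treated cultures.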 Conditions: S. cerevisiae cln2 rad14 strain, at 50.0 µM, active compounds read high. In short, it runs like this: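 Each compound was tested on cln2 rad14 yeast. Inhibition of growth was calculated against vehicle-exposed controls.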
Experiment [5] is described as follows: NCI Yeast Anticancer Drug Screen. Data for the bub3 strain (AID 167). Conditions: S. cerevisiae bub3 mutant strain, at 50.0 µM, active compounds read high. In short, it runs like this: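 Compounds were applied to a genetically altered yeast strain carrying a cell-cycle control defect. Growth inhibition was scored against vehicle-treated controls.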
A short description of experiment [6]: NCI Yeast Anticancer Drug Screen. Data for the mlh1 rad18 strain (AID 175). Conditions: S. cerevisiae mlh1 rad18 strain growth inhibition; at 50.0 µM; active compounds read high. The method in brief: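 Vehicle-treated cultures served as the reference for growth inhibition in a yeast strain carrying DNA damage repair alterations exposed to each compound.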

Regarding `CC(=O)OC1(c2nccc3ccccc23)CCN(Cc2ccccc2)CC1`, the growth inhibition in experiment [1] was 17.8%; in experiment [2], 9.45%; in experiment [3], 6.8%; in experiment [4], -8.3%; in experiment [5], 7.25%; in experiment [6], 12%.

Take `O=C(Oc1cc(Cl)c(S(=O)(=O)F)cc1Cl)c1ccccc1Cl`: the growth inhibition is 93.5% (active) in experiment [1]; 96% (active) in experiment [2]; 97.1% (active) in experiment [3]; 86.8% (active) in experiment [4]; 94.9% (active) in experiment [5]; 96.8% (active) in experiment [6].

Consider `Cc1ccc(C(C)(C)C)c(OP(=S)(S)Oc2cc(C)ccc2C(C)(C)C)c1.[Pb]`, for which the growth inhibition is 5.9% in experiment [1]; -1.85% in experiment [2]; -1.3% in experiment [3]; 9.7% in experiment [4]; -13.7% in experiment [5]; 7.3% in experiment [6].

`S=c1nccc[nH]1`: the growth inhibition in experiment [1] was 37.5%; in experiment [2], 24.2%; in experiment [3] it was 34.5%; in experiment [4], 37.5%; in experiment [5] it was 0.35%; in experiment [6], 17.4%.

In the case of `O=C(O)c1ccccc1N=Nc1ccc(N(CCCl)CCCl)cc1`, the growth inhibition in experiment [1] is 21.6% and 13.4%; in experiment [2], 14.2% and -11.7%; in experiment [3] it was 3.7% and -2.9%; in experiment [4], 10.8% and 20.6%; in experiment [5], 16.7% and -4.5%; in experiment [6], 31.1% and 8.15%.

Turning to `CC(C)(C)C1=C(Br)C(OC(=O)C(F)(F)F)(C(C)(C)C)OP1(=O)c1ccccc1` (centres undefined), the growth inhibition was 1.55% in experiment [1]; 12.2% in experiment [2]; -22.9% in experiment [3]; 30.9% in experiment [4]; -10.3% in experiment [5]; -7.2% in experiment [6].

Take `O=S(=O)(c1ccccc1)N1CN2CCN(C2)C1`: the growth inhibition in experiment [1] was 17.6%; in experiment [2], 7.2%; in experiment [3], 31.6%; in experiment [4] it was 2.65%; in experiment [5] it was 5.5%; in experiment [6], 10.4%.

As to `CC(C)(C)C1=C(Br)C(F)(C(C)(C)C)OP1(=O)c1ccccc1` (centres undefined), the growth inhibition in experiment [1] was 88.7% (active); in experiment [2], 92.3% (active); in experiment [3], 90.5% (active); in experiment [4], 90.5% (active); in experiment [5], 90% (active); in experiment [6], 91.6% (active).

As for `CC(C)([N+](=O)[O-])S(=O)O`, the growth inhibition is -9.15% in experiment [1]; -14.2% in experiment [2]; -22% in experiment [3]; -1.05% in experiment [4]; -5.4% in experiment [5]; -0.65% in experiment [6].

As to `CN(N=O)C(=O)NC1CCCCC1`, the growth inhibition in experiment [1] is -18.6%; in experiment [2], -0.25%; in experiment [3], -1.25%; in experiment [4] it was -4.45%; in experiment [5], -1.95%; in experiment [6] it was 13.8%.

Regarding `Cc1ccc(C2=NOP(c3ccccc3)(c3ccccc3)(c3ccccc3)C2)cc1`, the growth inhibition was 19.5% in experiment [1]; 2.7% in experiment [2]; 39% in experiment [3]; -37.8% in experiment [4]; 23.6% in experiment [5]; 23.9% in experiment [6].

Turning to `O=C(O)C(=O)Cc1ccc2c(c1)OCO2`, the growth inhibition was -3.8% in experiment [1]; -19.3% in experiment [2]; -28.6% in experiment [3]; -32.9% in experiment [4]; -20.2% in experiment [5]; 0.5% in experiment [6].

`CN(C)C(=O)C1(c2ccccc2)CCNCC1`: the growth inhibition is 19.4% in experiment [1]; -1.7% in experiment [2]; 3.25% in experiment [3]; 1% in experiment [4]; 1.2% in experiment [5]; -4.2% in experiment [6].

In the case of `C#CCOC(=O)C=[N+]=[N-]`, the growth inhibition in experiment [1] is -11.7%; in experiment [2], -6.75%; in experiment [3], -10.6%; in experiment [4] it was 14.7%; in experiment [5], 3.85%; in experiment [6] it was -2.1%.

For the compound `COC1OC2COc3ccccc3OC2C(N=C(N)N[N+](=O)[O-])C1OS` (centres undefined), the growth inhibition in experiment [1] is -0.8%; in experiment [2], -7.55%; in experiment [3] it was 2.15%; in experiment [4], -24.7%; in experiment [5], -3.15%; in experiment [6] it was 11.3%.

For `COc1c2c(nc3ccccc13)-c1cc3c(c(=O)n1C2)COC(=O)C3(O)CC(=O)N1CCOCC1` (centres undefined), the growth inhibition was 9.5% in experiment [1]; -4.25% in experiment [2]; 0.2% in experiment [3]; 52.5% in experiment [4]; -6.5% in experiment [5]; 6.35% in experiment [6].

Regarding `Nc1ccncc1`, the growth inhibition in experiment [1] is 4.35%; in experiment [2] it was -5.45%; in experiment [3], 10%; in experiment [4], 10.9%; in experiment [5], -2.55%; in experiment [6], 4.45%.

For `CC(NC1=NCCO1)c1ccccc1Cl` (centres undefined), the growth inhibition is -8.85% in experiment [1]; -29% in experiment [2]; 5.45% in experiment [3]; -27.9% in experiment [4]; -12.9% in experiment [5]; -48% in experiment [6].

With `CN1C(=O)C2(Cc3cn(C45CC67SSC(CO)(C(=O)N6C4Nc4ccccc45)N(C)C7=O)c4ccccc34)SSC1(CO)C(=O)N2C` (centres undefined), the growth inhibition was 90.2% (active) in experiment [1]; 90.3% (active) in experiment [2]; 90.3% (active) in experiment [3]; 89.2% (active) in experiment [4]; 90.8% (active) in experiment [5]; 89.8% (active) in experiment [6].
